# Where “and” joins values, the source holds several entries; their conditions need not be identical. Equal values may be shown once. Compounds without any hit were thinned out: in the full panel of roughly 83,000, 20% have a hit.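 In brief: 96-well plates, 48 h treatment, single concentration, percent growth endpoint.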 Values without a mark were called inactive. Calls of active or inactive are those of the source. The calls were made as follows: active = growth percent below 10; inactive = the rest.
# Test system: MDA-MB-468 breast
# Assay: NCI-60 one-dose screen, 48 h (100 = growth as untreated, 0 = no growth, -100 = all killed)
# Settings: 10 µM unless noted
row,SMILES,growth
1,COc1ccc(Cn2cc3c(c2-c2cc(OC)c(OC)c(OC)c2)CCCc2cnoc2-3)cc1N,46.7%
2,O=C1OCC2=C1C(c1ccccc1)c1cc3c(cc1N2CCO)OCCO3 (stereo not drawn),-63.7% (active)
3,CN[C@@H](CCCNC(N)=NC/C=C(/C)CCC=C(C)C)C(=O)N(C)[C@@H](CCCNC(N)=NCC=C(C)C)C(=O)N[C@H](C)[C@H](OS(=O)(=O)O)c1ccc(OS(=O)(=O)O)c(COS(=O)(=O)O)c1,97.3%
4,CCOC(=O)C1=C(C)NC(C)=C(C(=O)OC(C)C)C1c1cccc(C#N)c1 (stereo not drawn),79.4%
5,O=C(c1ccc(Cl)cc1)C(NCCO)c1ccc(Cl)cc1 (stereo not drawn),84.1% and 114%
6,Cc1nc2sc(C(=O)Nc3ccccc3)c(N)c2cc1C(O)c1ccccc1 (stereo not drawn),3.45% (active)
7,O=[N+]([O-])c1ccc(NS(=O)(=O)c2ccc(Cl)c(Cl)c2)cc1,64.6%
8,NCCNc1nc2ccccc2c2c(=O)c3cccc(F)c3sc12,70.6%
9,O=C1/C=C/[C@@H](O)[C@@H]2C[C@@H](O)C[C@H]2/C=C/CCC[C@H](CCO)O1,-54.5% (active)
10,COc1ccc(/C=C/C(=O)Nc2cc(/C=C\c3cc(OC)c(OC)c(OC)c3)cc(OC)c2OC)cc1OC,17.5%
11,COc1nc(N)nc(-n2c(-c3ccc(C)cc3)nc3ccccc32)c1NCc1ccc(C)cc1,98.6%
12,COc1cc2c(-c3nc4cc(Cl)c(F)cc4s3)cc(=O)oc2c(C)c1OC,-58.7% (active)
13,CN1C(=O)NC(Cc2c[nH]c3c(Cl)cccc23)C1=O (stereo not drawn),110%

# Reference: PubChem BioAssay (NCI)
